# Reference: PubChem BioAssay (NCI)
# Several values for one entry are separate records, joined by “and”; a condition that tells them apart may be missing. Equal values may be shown once. About 79,000 compounds went through this panel and 15% of them were active in at least one assay; those are over-represented in the sample as a whole. A structure can be active in one record and inactive in another. Activity calls are given as the source filed them. No stated cut-off is given here; in the data, active means growth inhibition above about 70%; inactive means the rest.
# Assay: NCI Yeast Anticancer Drug Screen. Data for the cln2 rad14 strain (AID 165);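 further: 0% = growth equal to vehicle treated cultures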
# Settings: S. cerevisiae cln2 rad14 strain, at 50.0 µM, stronger effect = higher value
# In short: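 Each compound was tested on cln2 rad14 yeast. Inhibition of growth was calculated against vehicle-exposed controls.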
row,SMILES,growth inhibition
1,O=C1C(CN2CCCCC2)CCCC1CN1CCCCC1 (stereo unspecified),-46.1% (inactive) and 41.2% (inactive)
2,NC(=O)c1cc(Br)cc(Br)c1O,94.5% (active)
3,CN(C)c1ccc(/C=C/c2ccc3ccccc3[n+]2C)cc1,98% (active)
4,C1=C(CN2CCCCC2)COc2ccccc21,65% (inactive)
5,O=C1Nc2ccccc2C1(O)C/C(=N/O)c1ccc2ccccc2c1 (stereo unspecified),38% (inactive)
6,CC(C)(S)C(N)C(=O)O (stereo unspecified),-2.5% (inactive) and 45.3% (inactive) and 3.15% (inactive)
7,COC(=O)[C@@H](NS(=O)(=O)CC12CCC(CC1)C2(C)C)C(C)(C)C,21.4% (inactive)
8,CN(CCN1C(=O)c2cccc3cccc(c23)C1=O)CCN1C(=O)c2cccc3cccc(c23)C1=O,83.6% (active)
9,CN(C)CCCN=c1c2ccccc2n(O)c2cccc([N+](=O)[O-])c12,22.4% (inactive)
10,O=C(/C=C/c1ccc(Cl)cc1)NC1C=Nc2ccc([N+](=O)[O-])cc2NC1=O (stereo unspecified),92.5% (active)
11,O=C(CC(=O)CC(O)(c1ccccc1)c1ccccc1)CC(=O)c1ccccc1,98% (active)
12,O=C(c1ccc(Cl)cc1)C(O)c1ccc(Cl)cc1 (stereo unspecified),36% (inactive)
13,COc1ccc2c(c1)C(Cc1ccc(Oc3ccc(CC4c5cc(OC)ccc5CC[N+]4(C)C)cc3)cc1)[N+](C)(C)CC2 (stereo unspecified),72% (active)
14,O=C(NO)c1cccnc1,14.8% (inactive)
15,Oc1c(Cl)c(Cl)c(Cl)c2ccccc12,53.4% (inactive)
16,CSC1SCC2C(=O)N(C)C(C(C)C)C(=O)OCC(NC(=O)c3cnc4ccccc4n3)C(=O)NC(C)C(=O)N(C)C1C(=O)N(C)C(C(C)C)C(=O)OCC(NC(=O)c1cnc3ccccc3n1)C(=O)NC(C)C(=O)N2C (stereo unspecified),98.2% (active) and 90.2% (active)
17,O=C(O)C1(Cc2ccccc2)Cc2cc3c(cc2C1)CCC3,89% (active)
18,CC1=C(C(=O)Nc2c(C)cccc2C)C(c2ccc3c(c2)OCO3)C(C(=O)Nc2c(C)cccc2C)=C(C)N1,79.5% (active)
19,COc1cc2c(c3c1/c(=N/N(C)C)c1ccccc1n3C)C=CC(C)(C)O2,-42.3% (inactive)

row,SMILES,growth inhibition
1,CC(=O)Nc1nc(N)c2ncn(C3OC(C(O)CO)C(O)C3O)c2n1 (stereo unspecified),53.5% (inactive) and -80% (inactive)
2,CC(C)(Cc1nocc1C(C)(C)CC#N)c1cc(CC(C)(C)C2(C)OCCO2)no1,25.3% (inactive)
3,CCOC(=O)c1c[nH]c2c(ccc3cccnc32)c1=O,26.9% (inactive) and 24.3% (inactive)
4,Cc1ncc(C[n+]2cccc(CCO)c2C)c(N)n1,58.1% (inactive) and 24.5% (inactive)
5,Clc1ccc2c(c1)[nH]c1c2nc2ccccn21,25.2% (inactive) and 77.5% (active)
6,O=C(O)c1ccccc1C(=O)O,21.1% (inactive) and 54.1% (inactive)
7,COC1/C=C/OC2(C)Oc3c(C)c(O)c4c(c3C2=O)C(=O)C=C(NC(=O)/C(C)=C\C=C\C(C)C2OC(C)(C)OC(C2C)C(C)C(OC(C)=O)C1C)C4=O (stereo unspecified),57% (inactive)
8,CCN(CC)CCCn1c2cc(=O)c(=O)cc-2[nH]c2cc(C)ccc21,-15.4% (inactive)
9,O=[N+]([O-])c1ccc(N/N=C/CC(O)(C(F)(F)F)C(F)(F)F)c([N+](=O)[O-])c1,88% (active)
10,OCc1ccccc1C(c1ccccc1)c1ccccc1,5.85% (inactive)
11,COc1ccc2[nH]c3c(C)c4ccncc4c(C)c3c2c1,91.8% (active) and 99% (active)
12,CC(C)CCC[C@@H](C)[C@H]1CC[C@H]2[C@@H]3CC=C4N5CCCN=C5CC[C@]4(C)[C@H]3CC[C@]12C,98.2% (active)
13,CC(C)CCCC(C)C1CCC2C3CC=C4CC([n+]5cccc6ccccc65)CCC4(C)C3CCC12C (stereo unspecified),68% (inactive)
14,O=C1/C(=C/c2ccc(Cl)cc2)CNC/C1=C\c1ccc(Cl)cc1,83.8% (active) and 83.5% (active)
15,CCn1c2ccccc2c2ccc(N=Cc3ccc(N(C)C)cc3)cc21,27.4% (inactive)
16,O=C1NC(=O)c2cc([N+](=O)[O-])ccc21,-1.95% (inactive) and 55% (inactive)
17,O=c1[nH]c(SCc2c(Cl)c(Cl)c(Cl)c(Cl)c2Cl)nc(=S)[nH]1,43.1% (inactive)
18,Cn1c2nc3ccccc3c-2cc2ccccc21,60.5% (inactive) and 59.4% (inactive)
19,O=Cc1cc(Br)ccc1O,48.2% (inactive) and 69% (inactive)

# Assay: NCI Yeast Anticancer Drug Screen. Data for the bub3 strain (AID 167)
# Settings: S. cerevisiae bub3 mutant strain, at 5.0 µM (retest, dose inferred, filed as 0.5), stronger effect = higher value
# In short: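 Inhibition values come from growth of compound-treated mutant yeast normalised to vehicle-treated controls.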
row,SMILES,growth inhibition
1,O=C1C(CN2CCCCC2)CCCC1CN1CCCCC1 (stereo unspecified),-4% (inactive)
2,NC(=O)c1cc(Br)cc(Br)c1O,1% (inactive)
3,CN(C)c1ccc(/C=C/c2ccc3ccccc3[n+]2C)cc1,-9% (inactive)
4,C1=C(CN2CCCCC2)COc2ccccc21,6% (inactive)
5,O=C1Nc2ccccc2C1(O)C/C(=N/O)c1ccc2ccccc2c1 (stereo unspecified),47% (inactive)
6,CC(C)(S)C(N)C(=O)O (stereo unspecified),-9% (inactive)
7,COC(=O)[C@@H](NS(=O)(=O)CC12CCC(CC1)C2(C)C)C(C)(C)C,0% (inactive)
8,CN(CCN1C(=O)c2cccc3cccc(c23)C1=O)CCN1C(=O)c2cccc3cccc(c23)C1=O,-2% (inactive)
9,CN(C)CCCN=c1c2ccccc2n(O)c2cccc([N+](=O)[O-])c12,9% (inactive)
10,O=C(/C=C/c1ccc(Cl)cc1)NC1C=Nc2ccc([N+](=O)[O-])cc2NC1=O (stereo unspecified),0% (inactive)
11,O=C(CC(=O)CC(O)(c1ccccc1)c1ccccc1)CC(=O)c1ccccc1,-8% (inactive)
12,O=C(c1ccc(Cl)cc1)C(O)c1ccc(Cl)cc1 (stereo unspecified),-10% (inactive) and -1% (inactive)
13,COc1ccc2c(c1)C(Cc1ccc(Oc3ccc(CC4c5cc(OC)ccc5CC[N+]4(C)C)cc3)cc1)[N+](C)(C)CC2 (stereo unspecified),-3% (inactive)
14,O=C(NO)c1cccnc1,4% (inactive)
15,Oc1c(Cl)c(Cl)c(Cl)c2ccccc12,92% (active)
16,CSC1SCC2C(=O)N(C)C(C(C)C)C(=O)OCC(NC(=O)c3cnc4ccccc4n3)C(=O)NC(C)C(=O)N(C)C1C(=O)N(C)C(C(C)C)C(=O)OCC(NC(=O)c1cnc3ccccc3n1)C(=O)NC(C)C(=O)N2C (stereo unspecified),7% (inactive) and 96% (active)
17,O=C(O)C1(Cc2ccccc2)Cc2cc3c(cc2C1)CCC3,-17% (inactive)
18,CC1=C(C(=O)Nc2c(C)cccc2C)C(c2ccc3c(c2)OCO3)C(C(=O)Nc2c(C)cccc2C)=C(C)N1,6% (inactive)
19,COc1cc2c(c3c1/c(=N/N(C)C)c1ccccc1n3C)C=CC(C)(C)O2,38% (inactive)

row,SMILES,growth inhibition
1,CC(=O)Nc1nc(N)c2ncn(C3OC(C(O)CO)C(O)C3O)c2n1 (stereo unspecified),1% (inactive)
2,CC(C)(Cc1nocc1C(C)(C)CC#N)c1cc(CC(C)(C)C2(C)OCCO2)no1,-7% (inactive)
3,CCOC(=O)c1c[nH]c2c(ccc3cccnc32)c1=O,-3% (inactive) and 4% (inactive)
4,Cc1ncc(C[n+]2cccc(CCO)c2C)c(N)n1,-4% (inactive) and 5% (inactive)
5,Clc1ccc2c(c1)[nH]c1c2nc2ccccn21,36% (inactive)
6,O=C(O)c1ccccc1C(=O)O,2% (inactive)
7,COC1/C=C/OC2(C)Oc3c(C)c(O)c4c(c3C2=O)C(=O)C=C(NC(=O)/C(C)=C\C=C\C(C)C2OC(C)(C)OC(C2C)C(C)C(OC(C)=O)C1C)C4=O (stereo unspecified),2% (inactive)
8,CCN(CC)CCCn1c2cc(=O)c(=O)cc-2[nH]c2cc(C)ccc21,3% (inactive)
9,O=[N+]([O-])c1ccc(N/N=C/CC(O)(C(F)(F)F)C(F)(F)F)c([N+](=O)[O-])c1,13% (inactive)
10,OCc1ccccc1C(c1ccccc1)c1ccccc1,0% (inactive)
11,COc1ccc2[nH]c3c(C)c4ccncc4c(C)c3c2c1,30% (inactive)
12,CC(C)CCC[C@@H](C)[C@H]1CC[C@H]2[C@@H]3CC=C4N5CCCN=C5CC[C@]4(C)[C@H]3CC[C@]12C,0% (inactive)
13,CC(C)CCCC(C)C1CCC2C3CC=C4CC([n+]5cccc6ccccc65)CCC4(C)C3CCC12C (stereo unspecified),74% (active)
14,O=C1/C(=C/c2ccc(Cl)cc2)CNC/C1=C\c1ccc(Cl)cc1,90% (active) and 46% (inactive)
15,CCn1c2ccccc2c2ccc(N=Cc3ccc(N(C)C)cc3)cc21,-3% (inactive)
16,O=C1NC(=O)c2cc([N+](=O)[O-])ccc21,0% (inactive)
17,O=c1[nH]c(SCc2c(Cl)c(Cl)c(Cl)c(Cl)c2Cl)nc(=S)[nH]1,14% (inactive)
18,Cn1c2nc3ccccc3c-2cc2ccccc21,30% (inactive)
19,O=Cc1cc(Br)ccc1O,6% (inactive) and -4% (inactive)
